Structures are written as SMILES. Records with an inconclusive call do not appear. Activity calls are given as the source filed them. How the source made its calls: active means hit-call score of the fitted dose curve at least 0.9, where 1 is the maximum; inconclusive means response in the unintended direction; inactive means score below 0.9.

The term AC50 denotes the midpoint of the concentration-response curve, whichever way the signal moves.

Read-out in the assay: sulfotransferase (SULT2A), SULT2A1 (gene 6822)
The assay is described as follows: CLD_SULT2A_6hr: CellzDirect (CLD) Gene Expression Assay for sulfotransferase (SULT2A) at 6 hours (AID 2283669).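 Further: hits raise transcript level above the DMSO vehicle baseline.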 As for the experimental part:
CLD_6hr is a cell-based, multiplexed-readout assay that uses hepatocyte, a human liver primary cell, with measurements taken at 6 hours after chemical dosing in a 96-well plate.CLD_SULT2A_6hr is one of 16 assay component(s) measured or calculated from the CLD_6hr assay. It is designed to make measurements of mRNA induction, a form of inducible reporter, as detected with chemiluminescence signals by Quantitative Nuclease Protection Assay (qNPA) technology.Data from the assay component CLD_SULT2A_6hr was analyzed at the endpoint, CLD_SULT2A_6hr, in the positive analysis fitting direction relative to DMSO as the negative control and baseline of activity. Using a type of inducible reporter, gain-of-signal activity can be used to understand changes in the reporter gene as they relate to the gene SULT2A1. Furthermore, this assay endpoint can be referred to as a primary readout. To generalize the intended target to other relatable targets, this assay endpoint is annotated to the transferase intended target family, where subfamily is sulfotransferase.
Human hepatocyte cultures were treated daily for two consecutive days with fresh dosing solutions containing appropriate concentrations of the 320 ToxCast chemicals (chemical identities were blinded to CellzDirect and other ToxCast collaborators), vehicle control (0.2% DMSO), and positive control inducers as summarized in Table 1. Due to the large number of treatment groups and chemicals examined, the ToxCast chemicals were divided into two groups (spanning two independent cultures of hepatocytes from separate donor preparations (Hu778: ToxCast plates 1 and 2; Hu776: ToxCast plates 3 and 4). Each preparation of human hepatocyte cultures was treated with respective vehicle control, medium only control, set of six positive controls/reference chemicals for the five hepatic receptor pathways, and a subset of eight of the ToxCast chemicals (indoxacarb, pyrithiobac-sodium, norflurazon, cyhalofop-butyl, methomyl, thiram, acetochlor, and propiconazole). These replicate data, coupled with internal replicates designed within the blinded ToxCast chemical library, provided additional data to evaluate interindividual differences between hepatocyte preparations and their potential impact on chemical profiles.Cell morphology and integrity were evaluated using phase-contrast microscopy as an indicator of hepatocyte cell health (Tyson & Green, 1987). Cultures for each treatment group (i.e., media, vehicle [0.2% DMSO], positive control inducers [multiple concentrations], and the ToxCast chemicals [multiple concentrations]) were observed and cell morphology was assessed relative to vehicle control cultures at each harvest time point (0, 6, 24, or 48 h). […] Images were evaluated at the conclusion of the study to assess changes in cell integrity and account for the effects of chemical exposure on uncharacteristic changes in concentration-dependent gene expression profiles. The results from these determinations of apparent cytotoxicity were annotated (yes/no) alongside the corresponding qNPA data for reference.At the conclusion of each treatment period, hepatocyte cultures (96-well) were washed with 1 volume of HBSS, lysed by addition of 25 ul ArrayPlate lysis buffer (HTG, Tucson, AZ), and 70 ul/well of Denaturation Oil, denatured by incubation at 95C for 10 min, and frozen at approximately -70C until analysis by nuclease protection assay (qNPA) (Roberts et al., 2007). For qNPA analysis, cell lysates were thawed at 50C for approximately 30 min, qNPA probes were added, and samples were incubated at 95C for 10 min to begin the detection process by denaturing the target RNA, dissociating the duplexes and secondary structure hybridization. At the conclusion of the hybridization period, S1 nuclease reagent was added to each sample to digest all nonprotected nucleotides at 50C for 60-90 min. […]
Regarding `C=CCC1=C(C)[C@@H](OC(=O)[C@@H]2[C@@H](C=C(C)C)C2(C)C)CC1=O`, the AC50 is 20 µM (active). `N#CC(CCc1ccc(Cl)cc1)(Cn1cncn1)c1ccccc1` (stereo not given): the result was inactive. Turning to `CC1COC(Cn2cncn2)(c2ccc(Oc3ccc(Cl)cc3)cc2Cl)O1` (stereo not given), the half-maximal activity concentration (AC50) is 20 µM (active).

For the compound `CCOP(=S)(OCC)SCn1c(=O)oc2cc(Cl)ccc21`, the compound was called inactive. On to `CC1=C(C(=O)Nc2ccccc2)SCCO1`, for which the result was inactive. Consider `CC(C)C1(C)N=C(c2nc3ccccc3cc2C(=O)O)NC1=O` (stereo not given), for which the compound was classed as inactive. Take `CC(C)Oc1cc(-n2nc(C(C)(C)C)oc2=O)c(Cl)cc1Cl`: the outcome was inactive. With `COP(N)(=O)SC` (stereo not given), the call was inactive.

With `CCCC1COC(Cn2cncn2)(c2ccc(Cl)cc2Cl)O1` (stereo not given), the outcome was inactive. On to `COc1ccc(C(c2ccc(OC)cc2)C(Cl)(Cl)Cl)cc1`, for which the outcome was inactive. For `N#Cc1nn(-c2c(Cl)cc(C(F)(F)F)cc2Cl)c(N)c1S(=O)C(F)(F)F` (stereo not given), the call was inactive. The same measure, in the same setting: the same measure for `CO/C=C(/C(=O)OC)c1ccccc1Oc1cc(Oc2ccccc2C#N)ncn1`: “inactive”; for `CCCCNC(=O)OCC#CI`: “inactive”. Same read-out and setting: the same measure for `CC(C)(C)c1ccc(CSc2cnn(C(C)(C)C)c(=O)c2Cl)cc1`: “inactive”; for `COC(=O)C(C)Oc1ccc(Oc2ccc(Cl)cc2Cl)cc1` (stereo not given): “inactive”. Take `Cc1ccc(-c2c(Cl)nc(C#N)n2S(=O)(=O)N(C)C)cc1`: the AC50 is 20 µM (active). Take `C#CCOS(=O)OC1CCCCC1Oc1ccc(C(C)(C)C)cc1` (stereo not given): the compound was called inactive. Same read-out and setting: the same measure for `COC(=O)N(OC)c1ccccc1COc1ccn(-c2ccc(Cl)cc2)n1`: “inactive”; for `CCOc1cc(Oc2ccc(C(F)(F)F)cc2Cl)ccc1[N+](=O)[O-]`: “inactive”.

Take `Cc1cc(Cl)ccc1OCC(=O)O`: the compound was called inactive. Turning to `CCOC(=O)C(Cl)Cc1cc(-n2nc(C)n(C(F)F)c2=O)c(F)cc1Cl` (stereo not given), the compound was called inactive. Turning to `COc1cnc(OC)n2nc(NS(=O)(=O)c3c(OCC(F)F)cccc3C(F)(F)F)nc12`, the compound was classed as inactive.

For the compound `CCNc1nc(Cl)nc(NC(C)C)n1`, the result was inactive. Still for that read-out and setting: the same measure for `COC(=O)C=C(C)OP(=O)(OC)OC`: “inactive”; for `COc1nc(NC(C)C)nc(NC(C)C)n1`: “inactive”. Regarding `Cc1c(F)c(F)c(COC(=O)C2C(/C=C(\Cl)C(F)(F)F)C2(C)C)c(F)c1F` (stereo not given), the call was inactive. `COc1nc(C)nc(NC(=O)NS(=O)(=O)c2ccccc2Cl)n1`: the compound was classed as inactive. With `C=CCC1=C(C)C(OC(=O)C2C(C=C(C)C)C2(C)C)CC1=O` (stereo not given), the result was inactive.

On to `CCOC(=O)CC(SP(=S)(OC)OC)C(=O)OCC` (stereo not given), for which the compound was classed as inactive. Regarding `CON(C)C(=O)Nc1ccc(Cl)c(Cl)c1`, the compound was called inactive. Regarding `O=C(O)COc1nc(Cl)c(Cl)cc1Cl`, the compound was called inactive. For `CCc1nn(C)c(C(=O)NCc2ccc(C(C)(C)C)cc2)c1Cl`, the AC50 is 2.8 µM (active). As for `COP(=S)(OC)Oc1nc(Cl)c(Cl)cc1Cl`, the result was inactive. With `CNC(=S)S`, the AC50 is 7.49 µM (active). On to `N#Cc1cc(Br)c(O)c(Br)c1`, for which the compound was called inactive.

`CCCCC(CC)COC(=O)c1ccccc1C(=O)OCC(CC)CCCC` (stereo not given): the outcome was inactive. For the compound `OC(c1ccc(Cl)cc1)(c1cncnc1)c1ccccc1Cl` (stereo not given), the compound was classed as inactive. `COc1nc(C)nc(NC(=O)NS(=O)(=O)c2ccccc2CCC(F)(F)F)n1`: the compound was classed as inactive. On to `CCCN(CCC)c1c([N+](=O)[O-])cc(S(N)(=O)=O)cc1[N+](=O)[O-]`, for which the compound was classed as inactive.

Consider `CCCCOC(=O)c1ccccc1C(=O)OCCCC`, for which the call was inactive.

Source of the values: PubChem BioAssay (EPA / NIEHS).
